Most compounds without a hit are left out; they make up all but 2.7% or so of the library.
GLP1R cytotox – cytotoxicity in counter-screen for GLP-1R inverse agonists; 410,000 tested, 0.13% active; Potency, µM (titrated, usually from 38.3 µM), most hits filed as inhibitors; AID 624418; HEK293 cAMP-luciferase reporter cells, luminescence, 24 h;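 note: loss of luciferase light is scored as toxicity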
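Seeding density was 200 cells/uL; after overnight-length (12 h) culture, 23 nL compounds went on for 24 h at 37 °C. Readout used a luciferase detection reagent, luminescence taken after 12 min at room temperature.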
GLP-1R inv ag – acts as inverse agonist at human GLP-1 receptor. P43220. HEK293 GLP-1R CRE-luciferase, luminescence, 24 h; GLP-1R form is constitutively active. AID 624417. 410,000 tested, 1.6% active. Potency, µM (highest dose often 38.3 µM), usual class: inhibitors; note: nearly all actives have a fitted effect of over 55% in size
Target sequence (P43220 whole entry, looked up): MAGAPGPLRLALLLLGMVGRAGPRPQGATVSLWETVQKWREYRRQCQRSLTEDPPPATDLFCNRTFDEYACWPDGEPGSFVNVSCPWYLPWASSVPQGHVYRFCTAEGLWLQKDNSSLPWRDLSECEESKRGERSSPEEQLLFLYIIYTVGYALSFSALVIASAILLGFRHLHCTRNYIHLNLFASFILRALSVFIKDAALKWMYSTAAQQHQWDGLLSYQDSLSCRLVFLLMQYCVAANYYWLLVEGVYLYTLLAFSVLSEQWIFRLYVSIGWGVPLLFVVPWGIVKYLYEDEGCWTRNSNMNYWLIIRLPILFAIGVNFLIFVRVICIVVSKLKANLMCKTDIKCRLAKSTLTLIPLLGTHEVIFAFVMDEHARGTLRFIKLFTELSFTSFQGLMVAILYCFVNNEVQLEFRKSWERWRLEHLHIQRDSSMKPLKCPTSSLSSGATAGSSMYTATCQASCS
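GLP-1R inverse agonism mode: basal reporter luminescence in engineered HEK293 cells measured after one day of compound exposure at 37 deg C, with a 12 min room-temperature detection step.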
GLP-1R agonist – agonists of human GLP-1 receptor; 380,000 tested, 0.007% active; P43220; HEK293 GLP-1R CRE-luciferase, luminescence, 4-6 h; cells express a hypersensitive GLP-1R form; Potency, µM (highest dose often 45.6 µM), hits mostly activators; AID 624172
a7 integrin act – activates integrin-mediated alleviation for muscular dystrophy | alpha7betagal myoblasts, beta-gal FDG fluorescence, 48 h | Potency, µM (doses to about 38.3 µM), usual class: activators | 350,000 tested, 0.064% active | AID 624291; note: nearly all actives have a fitted effect of over 60% in size
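alpha7betagal+/- myoblasts (passage 13, 250/well) treated 48 h at 37C with compounds at 1:260 dilution of DMSO stock. Lysed, then beta-galactosidase activity read as FDG fluorescence (ex 480/em 540) after 30 min, with pre-read for autofluorescence.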
BRCA1 expr up – BRCA1 expression activation; 380,000 tested, 1.1% active; MCF7-BRCA1-FFLuc reporter, luminescence, 48 h; response scale: scaled: vehicle 0%, 10 µM genistein 100%; AID 624202; Potency, µM (highest dose often 46.1 µM), usual class: activators; note: nearly all actives have a fitted effect of over 80% in size
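MCF7-BRCA1-FFLuc, 2000 cells/well; 2 h attach, 37 °C/5% CO2; compound 48 h; luciferase substrate 15 min; luminescence end-point. Norm. to genistein 10 microM max activation and DMSO; concentration-response curves fitted.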
Large screens that a line does not name were inactive. Calls come from the whole dose curve; as a rule, active = well fitted curve in the direction sought with a large enough effect; inconclusive = small, poorly fitted or top-dose-only effect, or another doubt; inactive = no such curve, though single readings can be large; an effect the other way counts as inactive or inconclusive.

CCOC(=O)CC(=O)CSc1ncnc2c1cnn2-c1ccccc1	BRCA1 expr up 6.3µM
Cc1ccc(N2C(=O)N(CC(=O)Nc3cc(Cl)ccc3C)C(=O)C2C)cc1 (configuration not stated)	GLP-1R inv ag 10µM
O=C(COc1ncnc2cc(Cl)ccc12)c1ccc2c(c1)OCCO2	BRCA1 expr up 1.78µM
Cc1ccc(Cn2nc(C)cc2C(=O)Nc2ccc(Cl)cc2)cc1	GLP-1R inv ag 4.5µM
O=C(Nc1cccc(F)c1)N(Cc1ccc(Cl)cc1)CC(O)C(F)(F)F (configuration not stated)	GLP1R cytotox inconclusive, GLP-1R inv ag 5.62µM
COc1ccc(CC(=O)Nc2oc(-c3ccccc3)c(-c3ccccc3)c2C#N)cc1OC	GLP-1R inv ag 2.2µM
COc1ccc(-c2cc(-c3cc(C)ccc3O)[nH]n2)cc1	GLP1R cytotox inconclusive, GLP-1R inv ag 10µM
O=C(O)Cn1cnc2c(OCc3ccccc3)ncnc21	none
C=CCN(CC=C)C(=O)c1ccc(OC2CCN(S(=O)(=O)N(C)C)CC2)cc1	a7 integrin act 5µM
N/C(=N\OC(=O)COc1ccc(Br)cc1Cl)c1ccccn1	GLP-1R inv ag 10µM
O=C(CNC(=O)c1ccc(Cl)cc1)c1ccc(Cl)cc1	BRCA1 expr up 11µM
COc1ccc(CCC(=O)NCC23CC4CC(CC(C4)C2)C3)cc1	GLP-1R inv ag 6.31µM
CCN/C=C(\C#N)S(=O)(=O)c1ccc(Br)cc1	none
CCOc1cccc2sc(NC(=O)c3ccc(S(=O)(=O)N4CCCCC4C)cc3)nc12 (configuration not stated)	none (no result: GLP-1R agonist, a7 integrin act, BRCA1 expr up)
COC(=O)c1c(C)c2c(C)cc3ccccn3c-2c1C(=O)OC	none
Cc1ccc(C)c(SCC(=O)NCC(c2ccco2)N2CCCCC2)c1 (configuration not stated)	GLP-1R inv ag 11.2µM
CCCN1Cc2cccc(C(=O)Nc3cc(C)cc(C)c3)c2C1=O	none (no result: GLP-1R agonist, a7 integrin act, BRCA1 expr up)
CCCN(CCC)c1nc(-c2ccccn2)nc2ccccc12	GLP1R cytotox inconclusive, GLP-1R inv ag 3.5µM
Cc1cccc2cc3c(nc12)SC(=NCC1CCCO1)N(Cc1ccco1)C3 (configuration not stated)	GLP1R cytotox inconclusive, GLP-1R inv ag inconclusive
O=C(NCC1CCCO1)c1ccc2c3n(nc2c1)-c1ccccc1CO3 (configuration not stated)	BRCA1 expr up 2.5µM
Nc1ccnn1-c1ccccc1	none
CC(OC(=O)c1cc(S(=O)(=O)N2CCOCC2)ccc1F)C(=O)NCC1CCCCC1 (configuration not stated)	none
O=C(O)/C=C/c1ccc2ccccc2c1	none (no result: GLP1R cytotox, GLP-1R inv ag, GLP-1R agonist, a7 integrin act)
CO[C@@]1(NC(=O)CSC[C@@H](N)C(=O)O)C(=O)N2C(C(=O)O)=C(CSc3nnnn3C)CS[C@@H]21	none (no result: GLP1R cytotox, GLP-1R inv ag, a7 integrin act, BRCA1 expr up)
CCN(CCNCC(O)COCc1ccc(Cl)cc1)c1cccc(C)c1 (configuration not stated)	GLP1R cytotox inconclusive, GLP-1R inv ag 10µM
Cc1cccc(N(C)C(=O)Cn2cnc3nc4c(cc3c2=O)CCCC4)c1	none (no result: GLP-1R agonist, a7 integrin act, BRCA1 expr up)
O=C(Nc1cccc(Cl)c1)c1cnc[nH]1	BRCA1 expr up 7.9µM
COc1ccc(Cl)cc1N1C(=O)/C(=C\c2sccc2C)N=C1SCC(=O)NC1CC1	GLP-1R inv ag 8.9µM
CCOc1ccc(-c2csc(C3COc4ccccc4O3)n2)cc1 (configuration not stated)	BRCA1 expr up 10µM
CSc1cccc(NS(=O)(=O)c2ccc3[nH]cc(C(=O)N4CCCCCC4)c(=O)c3c2)c1	none (no result: GLP-1R agonist, a7 integrin act, BRCA1 expr up)
Cc1ccc(C)c(N2CCN(S(=O)(=O)c3cccc4cccnc34)CC2)c1	GLP-1R inv ag 10µM
O=C1CSc2ccccc2N1Cc1ccccc1F	none
COc1ccc(C)cc1S(=O)(=O)Nc1ccc(F)c(Cl)c1	GLP-1R inv ag 10µM
COc1ccc(Cl)cc1NS(=O)(=O)c1cc(-c2cc(C)no2)ccc1C	GLP-1R inv ag inconclusive (no result: GLP-1R agonist, a7 integrin act, BRCA1 expr up)
CCn1c(=O)c2cc(C(=O)Nc3cccc(C(F)(F)F)c3)sc2c2ccccc21	none (no result: a7 integrin act)
COc1cc(C2CC(=O)N(Cc3ccc(F)cc3)c3ccccc3S2)cc(OC)c1OC (configuration not stated)	GLP-1R inv ag 11.2µM (no result: a7 integrin act)
CC(C)Oc1ccc(CNC(=O)c2cnc3sc(N4CCCCC4)nn3c2=O)cc1	none (no result: GLP-1R agonist, a7 integrin act, BRCA1 expr up)
COc1ccc(CNC(=O)CN2CCN(C(c3ccccc3)c3ccccc3)CC2)cc1	GLP-1R inv ag 13µM
CCNc1nc(-c2sc(NC(=O)C(C)(C)C)nc2C)c(-n2cc(-c3ccccc3)nn2)s1	GLP1R cytotox inconclusive, GLP-1R inv ag 10µM (no result: a7 integrin act)
CN(C)CCCN=c1cc(-c2ccccc2)oc2ccc(Cl)cc12	GLP-1R inv ag inconclusive, BRCA1 expr up 11.2µM
CCC1=NN(C(=O)c2ccc(Br)cc2)C(O)(c2ccccc2)C1 (configuration not stated)	GLP1R cytotox inconclusive, GLP-1R inv ag 0.56µM
Cc1nc(-n2nc(C)c(Cc3ccc(Cl)cc3)c2C)sc1C(=O)N1CCC(C)CC1	none (no result: GLP-1R agonist, a7 integrin act, BRCA1 expr up)
COc1ccc(NC(=O)c2cc3n(n2)C(C(F)(F)F)CC(c2ccco2)N3)cc1 (configuration not stated)	a7 integrin act inconclusive
CO/N=C(/CNC(=O)c1ccc(F)cc1)c1ccc(Cl)cc1	GLP-1R inv ag 8.9µM
Cc1ccc(N2C(=O)N(CC(=O)Nc3ccc(C)cc3Cl)C(=O)C2C)cc1 (configuration not stated)	GLP-1R inv ag inconclusive
CCCCCCCC/C=C\CCCCCCCC(=O)OC[C@@H](O)[C@H]1OC[C@H](O)[C@H]1O	none (no result: GLP1R cytotox, GLP-1R inv ag, a7 integrin act, BRCA1 expr up)
Cc1ccc(S(=O)(=O)c2nc(-c3cccc(C)c3)oc2N2CCCCC2)cc1	GLP-1R inv ag inconclusive (no result: GLP-1R agonist, a7 integrin act, BRCA1 expr up)
CCOC(=O)c1noc2nc(C)n(CC(=O)Nc3cc(Cl)ccc3OC)c(=O)c12	none (no result: GLP-1R agonist, a7 integrin act, BRCA1 expr up)
COc1ccccc1OCC(=O)N/N=C1/C=C(C)CC1	a7 integrin act 10µM
Cc1ccnc(NC(=O)c2ccc(Cl)c(S(=O)(=O)N3CCCC3)c2)c1	BRCA1 expr up 7.1µM
O=C(N/N=C/c1cn(Cc2ccccc2)c2ccccc12)c1ccncc1	GLP-1R inv ag inconclusive
Cc1ccc(C(=O)NC(NC(=S)Nc2ccc(S(N)(=O)=O)cc2)C(Cl)(Cl)Cl)cc1 (configuration not stated)	GLP-1R inv ag 5.62µM
CCCN(C(=O)c1c(C)oc2ncn(CC(C)C)c(=O)c12)c1ccccc1C	none (no result: GLP-1R agonist, a7 integrin act)
CCOC(=O)c1c(NC(=O)C(C)Sc2cn(CCNC(=O)c3ccccc3OC)c3ccccc23)sc2c1CCC2 (configuration not stated)	GLP-1R inv ag inconclusive (no result: a7 integrin act)
CC1CN(c2ccc([N+](=O)[O-])c(NCCOc3ccccc3)c2)CC(C)N1 (configuration not stated)	GLP1R cytotox inconclusive, GLP-1R inv ag inconclusive
C/C(CC(=O)Nc1cc(Cl)ccc1Cl)=N\NC(N)=S	GLP-1R inv ag inconclusive
O=C(NCCc1ccccc1)c1ccc(Cn2c(SCc3ccccc3F)nc3cccnc32)cc1	GLP-1R inv ag inconclusive (no result: GLP-1R agonist, a7 integrin act, BRCA1 expr up)

Assay outcomes deposited in PubChem by National Center for Advancing Translational Sciences (NCATS).
